Among the data in PubChem BioAssay (EPA / NIEHS) are outcome and AC50 values, retold here.

Active and inactive are the calls of the source. How the source made its calls: active means hit-call score of the fitted dose curve at least 0.9, where 1 is the maximum; inactive means score below 0.9.

Read-out in the experiment: urokinase plasminogen activator (uPA), PLAU (gene 5328)
Briefly: BSK_BE3C_uPA: BioMAP Diversity Plus: BE3C Assay for urokinase plasminogen activator (uPA) Biomarker Activity (AID 2283038).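 On outcome: uPA protein level quantified by ELISA in cell cultures; uPA read one day after compound addition.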 Particulars: primary human bronchial epithelial cells; actives raise or lower the signal. The method in brief:
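Measured by ELISA: uPA from human primary bronchial epithelial cells 24 h after chemical treatment. Values derive from bidirectional curve fitting with DMSO serving as negative control. Total protein by SRB staining in parallel wells flagged overt cytotoxicity.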
Consider `COCCOC[C@H](CC1(C(=O)NC2CCC(C(=O)O)CC2)CCCC1)C(=O)Oc1ccc2c(c1)CCC2` (some centres undefined), for which the result was inactive.
Turning to `COc1cc(-c2nc(NC(=O)c3cc4cc(C)cc(C)c4n3CC(=O)O)sc2CCC2CCCCC2)c(OC)cc1Cl`, the AC50 was 1.03 µM (active).
Regarding `NCC1(Cc2noc(=O)[nH]2)CCCCC1`, the result was inactive.
`CCCCC(CC)COC(=O)CC(C(=O)OCC(CC)CCCC)S(=O)(=O)O` (centres undefined): the half-maximal activity concentration (AC50) was 11.1 µM (active).
For `CCOC(=O)CCC(=O)OCC`, the result was inactive.
Same read-out and setting: under `Nc1ccc(S(=O)(=O)c2ccc(N)cc2)cc1` stands “inactive”; under `CC(C)c1ccc(C(=O)N=C(N)N)cc1S(C)(=O)=O`, “inactive”; under `CCCCCCOCCO`, “inactive”.
On the same count and under the same terms, under `CC(CO)OC(C)CO` (centres undefined) (tested in a mixture with another compound) stands “inactive”.
Same read-out and setting: under `COc1cc(C=O)ccc1O` stands “inactive”.
With `c1cc(-c2ccncc2)ccn1`, the result was inactive.
Still for that read-out and setting: under `CCNc1cccc(C)c1` stands “inactive”; under `CN1CCN(Cc2cc(-c3ccc4[nH]c(=O)oc4c3)co2)[C@@H](c2ccc(F)cc2)C1`, “inactive”.
Consider `Cc1nc(-c2ccc3c(c2)CCN(CCC2CCC(NC(=O)/C=C/c4ccc(F)cc4)CC2)CC3)no1` (centres undefined), for which the concentration at half-maximal activity (AC50) is 9.94 µM (active).
As for `O=c1c(O)c(-c2ccc(O)c(O)c2)oc2cc(O)cc(O)c12`, the outcome was inactive.
As to `CN[C@H]1CC[C@@H](c2ccc(Cl)c(Cl)c2)c2ccc(S(N)(=O)=O)cc21`, the AC50 was 31.1 µM (active).
With `CCCCN(CCCC)CCCC`, the result was inactive.
Still for that read-out and setting: under `COC(=O)c1ccc(O)cc1` stands “inactive”.
With `CC1=C(/C=C/C(C)=C/C=C/C(C)=C/CO)C(C)(C)CCC1`, the result was inactive.
The same measure, in the same setting: under `CNC(=O)[C@H]1O[C@@H](n2cnc3c(NCc4cc(Cl)ccc4OCc4cc(C)no4)ncnc32)[C@H](O)[C@@H]1N` stands “inactive”; under `Cc1cc(=O)[nH]c(=S)[nH]1`, “inactive”.
On to `CCCCc1ccc2c(n1)[C@@H](c1ccc(OC)cc1C[C@H](C)C(=O)O)[C@H](C(=O)O)[C@H]2c1ccc2c(c1)OCO2`, for which the outcome was inactive.
Same read-out and setting: under `FC(F)(F)C(F)(F)C(F)(F)C(F)(F)C(F)(F)C(F)(F)CCI` stands “inactive”.
As to `C=CCOC(=O)c1ccccc1C(=O)OCC=C`, the result was inactive.
`O=[N+]([O-])C(CO)(CO)CO`: the result was inactive.
Consider `Oc1ccc2ccccc2c1N=Nc1ccccc1`, for which the AC50 is 2.47 µM (active).
For the compound `O=C(N[C@@H](Cc1ccccc1)[C@@H](O)C(=O)N1C[C@@H](O)[C@@H](O)C1)c1cc2cc(Cl)ccc2[nH]1`, the result was inactive.
On the same count and under the same terms, the same measure for `CCCCCCCCCCCCCCCC`: “inactive”; for `CCCCCCCCCCC`: “inactive”.

One may read the AC50 as the concentration giving half of the maximal activity seen.
